# Measurements reported in paper PMC7862700, “An all-to-all approach to the identification of sequence-specific readers for epigenetic DNA modifications on cytosine”.
# Legend:
# Experiment in all cases: DAPPL (digital affinity profiling via proximity ligation, sequencing); 10 mM Tris-HCl pH 7.5, 50 mM NaCl, 1 mM DTT, 4% glycerol, room temperature, 30 min; GST-TFs on glutathione beads, 16-mer random dsDNA library, 0.1% formaldehyde crosslink after washing; high values mean tight binding
# Details in all cases: protein: recombinant; tags: N-terminal GST; dsDNA, one strand shown
# FLI1 = molecular target: T1, FLI1 (Homo sapiens, UniProt Q01543 1-452)
# T1 sequence: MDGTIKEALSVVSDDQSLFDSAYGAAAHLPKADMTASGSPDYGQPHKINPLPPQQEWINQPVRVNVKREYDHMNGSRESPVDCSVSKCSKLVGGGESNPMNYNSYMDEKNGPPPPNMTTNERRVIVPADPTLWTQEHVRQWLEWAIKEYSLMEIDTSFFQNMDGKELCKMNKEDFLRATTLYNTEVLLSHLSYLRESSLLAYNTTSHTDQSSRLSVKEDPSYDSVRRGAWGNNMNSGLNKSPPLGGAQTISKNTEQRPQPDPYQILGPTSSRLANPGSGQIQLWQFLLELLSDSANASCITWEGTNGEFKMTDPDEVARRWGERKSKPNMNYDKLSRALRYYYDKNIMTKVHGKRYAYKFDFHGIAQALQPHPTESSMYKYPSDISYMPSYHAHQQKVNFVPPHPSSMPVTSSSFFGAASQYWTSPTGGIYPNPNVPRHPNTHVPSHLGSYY
# In short: (§1)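 Pools were built from human transcription factors expressed in yeast as GST fusions, captured on glutathione beads and DNA-barcoded, along with a tag-only sample. Incubation with 200 nmole of a 16-mer random double-stranded DNA library lasted 30 min at room temperature in Tris/NaCl/DTT/glycerol buffer, and was followed by washing, 0.1% formaldehyde crosslinking, proximity ligation, PCR amplification and Illumina NextSeq500 sequencing. Binding signal is the quotient of each hexamer's read frequency for a factor and its frequency for the tag-only sample.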
# ELK1 = molecular target: T2, ELK1 (Homo sapiens, UniProt P19419 1-428)
# T2 sequence: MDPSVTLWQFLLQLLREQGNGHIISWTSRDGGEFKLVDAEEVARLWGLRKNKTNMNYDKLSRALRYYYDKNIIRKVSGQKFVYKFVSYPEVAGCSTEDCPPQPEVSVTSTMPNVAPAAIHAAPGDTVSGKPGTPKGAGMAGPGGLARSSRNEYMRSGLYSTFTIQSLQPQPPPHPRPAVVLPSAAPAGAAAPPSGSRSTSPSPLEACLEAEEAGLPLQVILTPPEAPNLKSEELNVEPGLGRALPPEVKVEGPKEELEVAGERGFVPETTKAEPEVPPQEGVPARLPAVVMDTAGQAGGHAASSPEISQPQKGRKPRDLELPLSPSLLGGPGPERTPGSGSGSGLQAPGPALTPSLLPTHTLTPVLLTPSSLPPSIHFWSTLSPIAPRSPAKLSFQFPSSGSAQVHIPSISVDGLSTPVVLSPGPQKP
# In short: as §1
# GABPA = molecular target: T3, GABPA (Homo sapiens, UniProt Q06546 1-454)
# T3 sequence: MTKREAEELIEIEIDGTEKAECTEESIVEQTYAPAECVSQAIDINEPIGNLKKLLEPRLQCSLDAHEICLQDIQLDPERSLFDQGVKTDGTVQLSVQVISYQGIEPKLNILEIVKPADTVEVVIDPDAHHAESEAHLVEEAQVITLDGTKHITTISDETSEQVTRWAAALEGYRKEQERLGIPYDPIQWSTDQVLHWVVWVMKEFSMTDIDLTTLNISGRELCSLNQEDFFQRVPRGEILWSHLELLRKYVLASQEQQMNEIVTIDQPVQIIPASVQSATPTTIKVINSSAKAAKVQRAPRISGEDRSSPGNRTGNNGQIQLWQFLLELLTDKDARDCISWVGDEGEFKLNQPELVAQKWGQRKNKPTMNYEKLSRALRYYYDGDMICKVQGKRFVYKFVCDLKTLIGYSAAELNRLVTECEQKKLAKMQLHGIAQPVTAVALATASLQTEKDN
# In short: as §1
# ELF1 = ELF1 (Homo sapiens, UniProt P32519 1-619)
# ELF1, sequence (P32519 whole entry): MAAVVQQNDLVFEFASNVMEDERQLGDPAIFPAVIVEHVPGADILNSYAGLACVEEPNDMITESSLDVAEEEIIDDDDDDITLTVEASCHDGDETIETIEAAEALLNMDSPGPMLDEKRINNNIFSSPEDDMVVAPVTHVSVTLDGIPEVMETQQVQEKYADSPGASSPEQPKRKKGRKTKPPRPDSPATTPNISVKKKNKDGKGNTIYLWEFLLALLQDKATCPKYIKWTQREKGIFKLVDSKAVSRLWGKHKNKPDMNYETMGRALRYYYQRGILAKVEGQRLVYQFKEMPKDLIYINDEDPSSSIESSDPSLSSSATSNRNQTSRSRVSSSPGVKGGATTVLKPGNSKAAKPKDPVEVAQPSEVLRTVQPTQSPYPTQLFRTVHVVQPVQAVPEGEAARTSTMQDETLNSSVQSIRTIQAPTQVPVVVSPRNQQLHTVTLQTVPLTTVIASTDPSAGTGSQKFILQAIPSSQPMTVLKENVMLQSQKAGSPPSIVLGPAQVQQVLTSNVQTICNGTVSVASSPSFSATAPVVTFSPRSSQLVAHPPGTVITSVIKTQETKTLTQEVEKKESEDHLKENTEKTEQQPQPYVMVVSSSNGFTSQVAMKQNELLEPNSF
# In short: as §1
# EHF = molecular target: T4, EHF (Homo sapiens, UniProt Q9NZC4 1-300)
# T4 sequence: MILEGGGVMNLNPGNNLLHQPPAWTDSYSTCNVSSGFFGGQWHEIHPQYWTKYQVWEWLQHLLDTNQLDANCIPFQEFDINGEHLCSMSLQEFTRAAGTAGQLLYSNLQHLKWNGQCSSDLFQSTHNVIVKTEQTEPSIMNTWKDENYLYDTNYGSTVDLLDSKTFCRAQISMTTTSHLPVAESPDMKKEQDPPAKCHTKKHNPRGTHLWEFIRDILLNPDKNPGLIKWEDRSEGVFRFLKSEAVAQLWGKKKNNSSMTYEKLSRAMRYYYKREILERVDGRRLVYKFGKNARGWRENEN
# In short: as §1
# SPI1 = SPI1 (Homo sapiens, UniProt P17947 1-270)
# In short: as §1
# SPIB = SPIB (Homo sapiens, UniProt Q01892 1-262)
# SPIB, sequence (Q01892 whole entry): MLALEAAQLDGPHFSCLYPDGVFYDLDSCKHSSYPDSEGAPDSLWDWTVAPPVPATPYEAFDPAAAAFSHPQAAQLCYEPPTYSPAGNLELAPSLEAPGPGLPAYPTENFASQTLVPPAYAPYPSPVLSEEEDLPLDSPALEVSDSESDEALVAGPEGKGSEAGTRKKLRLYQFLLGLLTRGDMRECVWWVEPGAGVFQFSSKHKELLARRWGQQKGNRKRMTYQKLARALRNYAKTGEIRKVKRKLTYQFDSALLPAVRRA
# In short: as §1
# FEV = molecular target: T5, FEV (Homo sapiens, UniProt Q99581 1-238)
# T5 sequence: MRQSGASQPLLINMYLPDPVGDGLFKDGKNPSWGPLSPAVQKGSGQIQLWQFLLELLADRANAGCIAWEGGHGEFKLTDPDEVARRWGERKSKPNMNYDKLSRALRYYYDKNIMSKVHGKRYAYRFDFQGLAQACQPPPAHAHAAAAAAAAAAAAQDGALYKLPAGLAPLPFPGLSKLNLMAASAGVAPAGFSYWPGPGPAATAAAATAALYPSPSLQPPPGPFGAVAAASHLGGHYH
# In short: as §1
# ETV5 = ETV5 (Homo sapiens, UniProt P41161 1-510)
# ETV5, sequence (P41161 whole entry): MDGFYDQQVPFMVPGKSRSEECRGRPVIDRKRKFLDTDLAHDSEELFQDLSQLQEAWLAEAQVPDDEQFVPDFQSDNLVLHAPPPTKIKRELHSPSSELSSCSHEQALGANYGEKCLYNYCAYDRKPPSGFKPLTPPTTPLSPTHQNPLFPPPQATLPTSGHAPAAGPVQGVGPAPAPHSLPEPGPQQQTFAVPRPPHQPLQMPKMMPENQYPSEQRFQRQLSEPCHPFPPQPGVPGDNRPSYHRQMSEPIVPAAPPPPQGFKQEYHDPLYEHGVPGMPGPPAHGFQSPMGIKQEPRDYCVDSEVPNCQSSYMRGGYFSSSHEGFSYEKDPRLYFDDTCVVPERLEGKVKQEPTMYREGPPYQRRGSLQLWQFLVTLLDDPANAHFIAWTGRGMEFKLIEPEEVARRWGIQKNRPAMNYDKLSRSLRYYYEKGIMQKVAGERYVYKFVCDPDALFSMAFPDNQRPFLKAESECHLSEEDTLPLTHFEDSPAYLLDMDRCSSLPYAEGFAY
# In short: as §1
# ELF4 = ELF4 (Homo sapiens, UniProt Q99607 1-663)
# ELF4, sequence (Q99607 whole entry): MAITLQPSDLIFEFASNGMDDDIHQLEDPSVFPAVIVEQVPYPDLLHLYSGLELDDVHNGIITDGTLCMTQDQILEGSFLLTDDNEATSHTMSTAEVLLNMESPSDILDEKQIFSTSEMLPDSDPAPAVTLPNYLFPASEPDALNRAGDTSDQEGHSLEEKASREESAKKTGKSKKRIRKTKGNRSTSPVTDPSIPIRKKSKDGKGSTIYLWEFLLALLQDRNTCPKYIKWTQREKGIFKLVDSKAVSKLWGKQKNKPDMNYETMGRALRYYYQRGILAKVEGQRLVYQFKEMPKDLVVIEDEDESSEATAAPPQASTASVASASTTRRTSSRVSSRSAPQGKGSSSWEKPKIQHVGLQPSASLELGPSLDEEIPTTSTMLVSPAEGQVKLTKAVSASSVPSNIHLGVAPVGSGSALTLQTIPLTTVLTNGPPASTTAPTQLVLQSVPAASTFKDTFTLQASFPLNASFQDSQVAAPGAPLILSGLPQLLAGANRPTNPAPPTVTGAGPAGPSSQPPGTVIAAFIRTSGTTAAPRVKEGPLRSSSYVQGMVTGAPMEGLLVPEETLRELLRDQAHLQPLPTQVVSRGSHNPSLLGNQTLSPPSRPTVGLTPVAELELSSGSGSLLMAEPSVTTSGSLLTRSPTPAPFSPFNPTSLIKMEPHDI
# In short: as §1
# ETV2 = molecular target: T6, ETV2 (Homo sapiens, UniProt O00321 1-342)
# T6 sequence: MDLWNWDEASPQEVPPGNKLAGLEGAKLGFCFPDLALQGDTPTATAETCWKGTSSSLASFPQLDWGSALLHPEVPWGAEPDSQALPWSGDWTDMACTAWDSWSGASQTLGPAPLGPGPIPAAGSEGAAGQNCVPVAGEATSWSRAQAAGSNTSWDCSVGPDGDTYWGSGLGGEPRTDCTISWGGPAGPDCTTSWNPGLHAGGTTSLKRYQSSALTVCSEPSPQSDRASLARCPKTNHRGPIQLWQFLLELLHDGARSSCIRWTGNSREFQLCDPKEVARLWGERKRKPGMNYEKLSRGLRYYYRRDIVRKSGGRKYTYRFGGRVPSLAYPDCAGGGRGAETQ
# In short: as §1
# ETV1 = ETV1 (Homo sapiens, UniProt P50549 1-477)
# ETV1, sequence (P50549 whole entry): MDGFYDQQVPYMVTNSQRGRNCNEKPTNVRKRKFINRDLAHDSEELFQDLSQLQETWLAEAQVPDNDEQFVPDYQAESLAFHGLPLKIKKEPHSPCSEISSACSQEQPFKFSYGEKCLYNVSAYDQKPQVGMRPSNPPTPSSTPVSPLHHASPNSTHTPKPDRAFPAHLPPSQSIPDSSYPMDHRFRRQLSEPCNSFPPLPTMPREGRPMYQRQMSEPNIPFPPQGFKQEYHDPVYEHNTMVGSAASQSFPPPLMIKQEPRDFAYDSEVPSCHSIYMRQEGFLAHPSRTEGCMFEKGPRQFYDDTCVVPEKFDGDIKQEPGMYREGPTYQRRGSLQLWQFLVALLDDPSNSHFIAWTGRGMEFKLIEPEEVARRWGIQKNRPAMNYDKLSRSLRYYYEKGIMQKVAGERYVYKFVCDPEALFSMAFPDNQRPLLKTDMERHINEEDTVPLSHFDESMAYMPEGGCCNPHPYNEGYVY
# In short: as §1
# ERF = molecular target: T7, ERF (Homo sapiens, UniProt P50548 1-548)
# T7 sequence: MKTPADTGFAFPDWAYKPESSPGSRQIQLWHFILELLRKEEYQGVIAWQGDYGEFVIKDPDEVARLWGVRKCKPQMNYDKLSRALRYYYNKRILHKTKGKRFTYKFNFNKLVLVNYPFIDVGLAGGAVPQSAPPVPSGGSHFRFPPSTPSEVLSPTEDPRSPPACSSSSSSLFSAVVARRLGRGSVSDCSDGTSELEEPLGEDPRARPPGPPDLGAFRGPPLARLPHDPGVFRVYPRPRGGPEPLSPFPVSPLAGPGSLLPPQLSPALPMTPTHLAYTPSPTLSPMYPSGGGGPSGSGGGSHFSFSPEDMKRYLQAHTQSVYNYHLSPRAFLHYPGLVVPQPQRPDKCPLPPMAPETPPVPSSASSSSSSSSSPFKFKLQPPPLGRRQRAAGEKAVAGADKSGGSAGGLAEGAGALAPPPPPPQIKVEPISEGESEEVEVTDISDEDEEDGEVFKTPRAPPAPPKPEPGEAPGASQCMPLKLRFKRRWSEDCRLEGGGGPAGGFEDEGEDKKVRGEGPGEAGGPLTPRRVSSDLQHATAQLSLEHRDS
# In short: as §1
# ETV3L = molecular target: T8, ETV3L (Homo sapiens, UniProt Q6ZN32 1-361)
# T8 sequence: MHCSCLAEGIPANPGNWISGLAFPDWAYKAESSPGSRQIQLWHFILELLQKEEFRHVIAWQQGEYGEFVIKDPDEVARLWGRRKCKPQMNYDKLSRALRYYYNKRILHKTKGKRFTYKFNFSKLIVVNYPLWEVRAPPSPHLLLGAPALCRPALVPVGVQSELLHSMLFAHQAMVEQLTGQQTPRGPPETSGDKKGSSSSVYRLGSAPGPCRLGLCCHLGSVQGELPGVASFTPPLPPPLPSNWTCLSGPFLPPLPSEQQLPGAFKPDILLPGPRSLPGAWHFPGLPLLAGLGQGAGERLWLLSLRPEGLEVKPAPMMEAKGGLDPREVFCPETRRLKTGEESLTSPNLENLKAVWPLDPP
# In short: as §1
# ETS2 = molecular target: T9, ETS2 (Homo sapiens, UniProt P15036 1-469)
# T9 sequence: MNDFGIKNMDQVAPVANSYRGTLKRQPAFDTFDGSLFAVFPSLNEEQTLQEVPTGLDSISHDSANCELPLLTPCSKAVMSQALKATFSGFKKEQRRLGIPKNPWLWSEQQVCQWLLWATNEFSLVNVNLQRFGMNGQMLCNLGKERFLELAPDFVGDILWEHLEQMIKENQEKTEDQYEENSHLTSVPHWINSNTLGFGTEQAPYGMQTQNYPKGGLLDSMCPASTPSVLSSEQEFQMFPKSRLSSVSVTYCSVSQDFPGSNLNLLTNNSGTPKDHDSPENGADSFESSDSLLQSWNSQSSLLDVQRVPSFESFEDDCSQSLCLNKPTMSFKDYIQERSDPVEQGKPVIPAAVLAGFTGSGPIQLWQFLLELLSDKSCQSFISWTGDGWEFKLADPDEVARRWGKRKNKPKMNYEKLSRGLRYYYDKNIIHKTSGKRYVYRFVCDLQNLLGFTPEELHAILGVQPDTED
# In short: as §1
# ETV7 = molecular target: T10, ETV7 (Homo sapiens, UniProt Q9Y603 1-341)
# T10 sequence: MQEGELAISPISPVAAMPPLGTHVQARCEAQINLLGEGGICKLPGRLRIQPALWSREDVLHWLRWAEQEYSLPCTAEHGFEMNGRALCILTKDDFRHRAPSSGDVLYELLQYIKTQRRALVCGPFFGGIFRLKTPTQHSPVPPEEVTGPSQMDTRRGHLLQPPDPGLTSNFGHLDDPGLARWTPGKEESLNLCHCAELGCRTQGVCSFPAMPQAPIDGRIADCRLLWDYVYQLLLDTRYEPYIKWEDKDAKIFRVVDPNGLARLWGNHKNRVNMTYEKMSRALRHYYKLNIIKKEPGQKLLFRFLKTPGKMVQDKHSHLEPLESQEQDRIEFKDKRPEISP
# In short: as §1
# ETV3 = molecular target: T11, ETV3 (Homo sapiens, UniProt P41162-2 1-143)
# T11 sequence: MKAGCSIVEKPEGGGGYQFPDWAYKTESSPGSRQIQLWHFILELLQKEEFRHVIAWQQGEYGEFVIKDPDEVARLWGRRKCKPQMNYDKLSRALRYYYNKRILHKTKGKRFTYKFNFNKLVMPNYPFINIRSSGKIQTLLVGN
# In short: as §1
# ETV6 = ETV6 (Homo sapiens, UniProt P41212 1-452)
# ETV6, sequence (P41212 whole entry): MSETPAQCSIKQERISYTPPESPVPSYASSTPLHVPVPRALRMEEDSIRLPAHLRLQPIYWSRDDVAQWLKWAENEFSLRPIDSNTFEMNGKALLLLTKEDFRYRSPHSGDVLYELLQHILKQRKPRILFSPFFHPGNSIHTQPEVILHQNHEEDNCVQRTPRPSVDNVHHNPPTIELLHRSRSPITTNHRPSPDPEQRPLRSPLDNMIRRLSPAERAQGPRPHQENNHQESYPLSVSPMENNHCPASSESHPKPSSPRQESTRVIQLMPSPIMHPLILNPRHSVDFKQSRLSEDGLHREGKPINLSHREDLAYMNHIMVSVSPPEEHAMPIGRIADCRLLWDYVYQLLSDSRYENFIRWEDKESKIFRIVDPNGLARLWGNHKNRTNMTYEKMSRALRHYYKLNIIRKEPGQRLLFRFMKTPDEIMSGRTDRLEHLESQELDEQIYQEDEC
# In short: as §1
sequence,measurement,setting,value
TTGTCA,binding signal,FLI1,"1.1 fold enrichment (6-mer frequency, TF over GST control)"
same,binding signal,ELK1,"1.04 fold enrichment (6-mer frequency, TF over GST control)"
same,binding signal,GABPA,"1.08 fold enrichment (6-mer frequency, TF over GST control)"
same,binding signal,ELF1,"1.13 fold enrichment (6-mer frequency, TF over GST control)"
same,binding signal,EHF,"1.11 fold enrichment (6-mer frequency, TF over GST control)"
same,binding signal,SPI1,"1.16 fold enrichment (6-mer frequency, TF over GST control)"
same,binding signal,SPIB,"1.21 fold enrichment (6-mer frequency, TF over GST control)"
same,binding signal,FEV,"1.06 fold enrichment (6-mer frequency, TF over GST control)"
same,binding signal,ETV5,"1.05 fold enrichment (6-mer frequency, TF over GST control)"
same,binding signal,ELF4,"1.14 fold enrichment (6-mer frequency, TF over GST control)"
same,binding signal,ETV2,"1.02 fold enrichment (6-mer frequency, TF over GST control)"
same,binding signal,ETV1,"1.15 fold enrichment (6-mer frequency, TF over GST control)"
same,binding signal,ERF,"1.3 fold enrichment (6-mer frequency, TF over GST control)"
same,binding signal,ETV3L,"1.17 fold enrichment (6-mer frequency, TF over GST control)"
same,binding signal,ETS2,"1.11 fold enrichment (6-mer frequency, TF over GST control)"
same,binding signal,ETV7,"1.2 fold enrichment (6-mer frequency, TF over GST control)"
same,binding signal,ETV3,"1.16 fold enrichment (6-mer frequency, TF over GST control)"
same,binding signal,ETV6,"1.07 fold enrichment (6-mer frequency, TF over GST control)"
